Compounds without any hit were thinned out: in the full panel of roughly 83,000, 20% have a hit.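 Activity criterion: percent growth below 10, measured after cells in 96-well plates were exposed to a single compound concentration for 48 hours.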 A number with no mark means an inactive call. Calls of active or inactive are those of the source.
system: CCRF-CEM leukemia; test: NCI-60 one-dose screen, 48 h (100 = growth as untreated, 0 = no growth, -100 = all killed); settings: 10 µM unless noted
Protocol: Growth inhibition of the CCRF-CEM human tumor cell line is measured as a screen for anti-cancer activity. Cells are grown in 96 well plates and exposed to the test compound for 48 hours. Compounds are tested at a single concentration, which is 10^-5 M for most compounds. The reported endpoint is percent growth (GI% or GIPRCNT), where numbers from 0 - 100% represent growth inhibition, and numbers from -100% - 0 represent cell death. For example, a value of 40 represents 60% growth inhibition. A value of 0 means no net growth occurred over the course of the experiment. A value of -40 indicates 40% of cells at the beginning of the experiment died by the end of the experiment. A value of -100 means all cells are dead at the end of the experiment.
NCI-60 Human Tumor Cell Lines Screen was performed using the standard one-dose NCI protocol, which is described in more detail at https://dtp.cancer.gov/discovery_development/nci-60/default.htm.
Compounds with GIPRCNT values below 10 were considered active. Activity score was based on GIPRCNT using the following formula: […]
Score is 0 for GIPRCNT values of 100 or above, 50 for GIPRCNT values of 0, and 100 for GIPRCNT values of -100.

Row | SMILES | growth
1 | Cc1nc(Sc2nc3ccc([N+](=O)[O-])cc3s2)sc1C | -13.5% (active)
2 | CCOC(=O)NC(/C=C/c1ccccc1)NC(=O)OCC | 98.4%
3 | O=[N+]([O-])c1ccc(C(Br)c2ccc([N+](=O)[O-])cc2)cc1 | 16.3%
4 | c1ccc(-c2cc3cc4ccccc4cn3c2)cc1 | 90.2%
5 | CCCN(CCC)C(=O)c1ccc(C)cc1 | 85.7%
6 | Cc1cccc2c(N)c3ccccc3nc12 | 6.63% (active)
7 | S=C=Nc1ccc(N2CCOCC2)cc1 | 80.6%
8 | NC(=S)N/N=C\c1nccc2c(N)cccc12 | 8.4% (active)
9 | O=[N+]([O-])c1ccc2c(c1)Cc1ccccc1-2 | 91.4%
10 | C/C=C/c1cc2c(c(=O)o1)C(=O)[C@@H](O)[C@H](C)O2 | -17.5% (active)
11 | O=C(Cc1ccccc1)C(F)(F)F | 98.4%
12 | CN(C)c1ccc(/C=C/c2cc[n+](C)c(/C=C/c3ccc(N(C)C)cc3)c2)cc1 | 6.95% (active)
13 | O=[N+]([O-])c1ccc(N2CCN(Cc3ccccc3)CC2)c2c1no[n+]2[O-] | -31.6% (active)
14 | COc1ccc2nc3cc([N+](=O)[O-])ccc3c(NNc3ccccc3)c2c1 | 90.6%
15 | O=C(/C=C/c1ccccc1)c1ccccc1O | 55.1%
16 | COc1ccc2c(c1)c(CC(=O)O)c(C)n2C(=O)c1ccc(Cl)cc1 | 89.7%
17 | CC(=O)OC1CC2CCC1(C)C2(C)C (stereo not given) | -45% (active)
18 | O=C(CCl)N(c1ccccc1)c1ccccc1 | 92.7%
19 | Oc1ccccc1N=Cc1ccccc1 | 86.6%
20 | CN1CCC(CN2c3ccccc3Sc3ccccc32)C1 (stereo not given) | 72.7%

Row | SMILES | growth
21 | CCOC(=O)C1(C)CCCC1N (stereo not given) | 103%
22 | CC(O)C(O)C(O)C(O)C(O)C(=O)NNc1ccccc1 (stereo not given) | 59.6%
23 | O=[n+]1c2ccccc2n([O-])c2cc(Cl)ccc21 | -6.38% (active)
24 | OC(c1cc2ccc(C(F)(F)F)cc2c2cc(C(F)(F)F)ccc12)C1CCCCN1 (stereo not given) | -68% (active)
25 | O=C(Cc1nc2cc(Cl)c(Cl)cc2nc1CC(=O)c1cccnc1)c1cccnc1 | 31.4%
26 | c1ccc2sc(SSN3CC4CCC(CC4)C3)nc2c1 | 111%
27 | O=[N+]([O-])c1ccc(C2N(Cc3ccc(Cl)cc3)CCN2Cc2ccc(Cl)cc2)cc1 | 83.5%
28 | NCCCN(CCCN)CCCNCc1c2ccccc2c(CNCCCN(CCCN)CCCN)c2ccccc12 | 102%
29 | O=C1C(=O)c2cc([N+](=O)[O-])ccc2-c2ccccc21 | -13.5% (active)
30 | O=[N+]([O-])C=C(c1ccccc1)c1ccccc1 | 68.6%
31 | CC12CCC(O)CC1=CCC1C2CCC2(C)C3=NN=CC3CC12 (stereo not given) | 91%
32 | Cc1ccccc1N=C(N)Nc1ccccc1C (tested in a mixture with another compound) | 9.64% (active)
33 | O=C1C=C(Cl)C(=O)c2ccccc21 | 53.3%
34 | CCCOS(=O)(=O)c1ccccc1 | 6.52% (active)
35 | O=C(O)c1cc2c(s1)C(=O)c1sccc1C2=O | 42.5%
36 | O=C1C(=O)c2cccnc2-c2ncccc21 | -32.6% (active)
37 | CCN(CC)CCNC(Cc1ccccc1)c1ccc(OCc2ccccc2)cc1 (stereo not given) | 51.4%
38 | CCC[CH2][Sn]1([CH2]CCC)[O]C2C(CO)OC(n3ccc(N)nc3=O)C2[O]1 (stereo not given) | -30.7% (active)
39 | [Cl-].[Rh+3].c1ccc(-c2ccnc3c2ccc2c(-c4ccccc4)ccnc23)cc1.c1ccc(-c2ccnc3c2ccc2c(-c4ccccc4)ccnc23)cc1.c1ccc(-c2ccnc3c2ccc2c(-c4ccccc4)ccnc23)cc1 | 76.2%
40 | CCCCCCCCCCCCCCCCCC[S+](C)CC (stereo not given) | 14.6%

Source: PubChem BioAssay (NCI)
